# Of roughly 7,900 targets only a part is listed; those with a hit were picked by preference. About 0.6% of all pairs of compound and target were hits. Values without a mark were called inactive.
# Compound: O=C(CCCCCCC(=O)Nc1ccccc1)NO [vorinostat]
# Assay: log2 fold change, soluble protein after heating vs DMSO (PISA); higher = thermal stabilisation; K562 cells, 10 uM, 30 min; active = over 0.2 and 3.5 SD of the protein, either way, in both replicates (recomputed)
# Procedure, shortened: (§1)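 For each measurement, 10 μM compound was applied for 30 min to K562 cells at 2×10^6 cells/mL. Aliquots were heated for 3 min across 48°C-58°C, pooled, and extracted in PBS with 0.5% NP-40 at 4°C; the supernatant after 21,000xg for 90 min was soluble protein. This was quantified by TMTpro 16plex LC-MS/MS with channel sums equalised, and thermal stability was reported relative to control samples from duplicates, on a log2 fold-change scale.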
# Chain of UniProt Q7Z4Q2 (Q7Z4Q2 whole entry, looked up): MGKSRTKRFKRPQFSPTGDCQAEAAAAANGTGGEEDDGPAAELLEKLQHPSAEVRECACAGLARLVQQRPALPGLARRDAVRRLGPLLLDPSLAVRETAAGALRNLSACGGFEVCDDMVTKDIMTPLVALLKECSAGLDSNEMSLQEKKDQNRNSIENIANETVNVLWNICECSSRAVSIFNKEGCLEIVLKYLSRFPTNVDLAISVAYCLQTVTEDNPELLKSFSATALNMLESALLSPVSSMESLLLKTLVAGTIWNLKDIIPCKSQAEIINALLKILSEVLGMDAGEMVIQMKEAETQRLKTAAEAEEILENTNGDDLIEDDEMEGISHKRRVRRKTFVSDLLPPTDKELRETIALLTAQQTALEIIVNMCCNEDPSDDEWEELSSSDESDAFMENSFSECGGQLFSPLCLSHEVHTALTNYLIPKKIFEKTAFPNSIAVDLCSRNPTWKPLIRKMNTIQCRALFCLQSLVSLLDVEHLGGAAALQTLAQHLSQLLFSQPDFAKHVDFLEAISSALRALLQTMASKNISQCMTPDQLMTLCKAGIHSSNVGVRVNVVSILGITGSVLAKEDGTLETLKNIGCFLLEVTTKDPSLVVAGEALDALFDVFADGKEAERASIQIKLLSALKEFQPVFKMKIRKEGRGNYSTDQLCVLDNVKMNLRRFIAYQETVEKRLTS
# Chain of UniProt P60520 (P60520 whole entry, looked up): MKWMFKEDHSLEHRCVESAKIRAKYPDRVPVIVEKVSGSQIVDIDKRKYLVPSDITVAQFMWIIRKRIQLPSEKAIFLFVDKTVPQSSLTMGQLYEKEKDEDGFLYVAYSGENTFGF
# Chain of UniProt O76003 (O76003 whole entry, looked up): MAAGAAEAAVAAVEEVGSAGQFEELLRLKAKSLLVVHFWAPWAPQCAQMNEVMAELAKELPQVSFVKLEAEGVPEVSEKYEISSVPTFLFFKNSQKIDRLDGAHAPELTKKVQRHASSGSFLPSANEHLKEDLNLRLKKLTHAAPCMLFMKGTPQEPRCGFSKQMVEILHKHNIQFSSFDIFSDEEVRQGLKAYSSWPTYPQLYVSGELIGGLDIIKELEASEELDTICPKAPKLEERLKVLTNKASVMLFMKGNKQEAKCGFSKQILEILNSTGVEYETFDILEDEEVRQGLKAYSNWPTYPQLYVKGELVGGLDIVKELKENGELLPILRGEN
# Chain of UniProt O43824 (O43824 whole entry, looked up): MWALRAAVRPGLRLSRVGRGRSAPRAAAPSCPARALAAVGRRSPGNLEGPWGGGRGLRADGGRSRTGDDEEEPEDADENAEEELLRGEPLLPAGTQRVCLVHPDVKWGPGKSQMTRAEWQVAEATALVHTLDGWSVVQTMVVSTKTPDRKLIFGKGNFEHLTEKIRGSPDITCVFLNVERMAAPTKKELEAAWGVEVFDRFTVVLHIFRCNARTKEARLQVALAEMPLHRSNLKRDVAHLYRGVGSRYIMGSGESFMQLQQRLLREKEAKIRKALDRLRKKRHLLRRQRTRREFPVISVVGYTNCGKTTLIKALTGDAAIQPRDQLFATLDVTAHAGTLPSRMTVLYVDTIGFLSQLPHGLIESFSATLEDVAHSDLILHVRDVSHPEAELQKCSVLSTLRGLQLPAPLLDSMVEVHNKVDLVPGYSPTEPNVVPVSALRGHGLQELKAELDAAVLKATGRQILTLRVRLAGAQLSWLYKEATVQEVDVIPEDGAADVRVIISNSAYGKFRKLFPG
# Chain of UniProt Q13907 (Q13907 whole entry, looked up): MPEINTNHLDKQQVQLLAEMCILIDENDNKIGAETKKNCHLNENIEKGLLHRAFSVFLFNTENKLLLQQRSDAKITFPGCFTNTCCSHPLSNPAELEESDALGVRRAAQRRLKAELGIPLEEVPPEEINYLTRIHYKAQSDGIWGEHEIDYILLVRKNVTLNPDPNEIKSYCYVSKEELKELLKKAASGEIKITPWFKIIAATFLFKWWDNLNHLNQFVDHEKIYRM
# Chain of UniProt O00458 (O00458 whole entry, looked up): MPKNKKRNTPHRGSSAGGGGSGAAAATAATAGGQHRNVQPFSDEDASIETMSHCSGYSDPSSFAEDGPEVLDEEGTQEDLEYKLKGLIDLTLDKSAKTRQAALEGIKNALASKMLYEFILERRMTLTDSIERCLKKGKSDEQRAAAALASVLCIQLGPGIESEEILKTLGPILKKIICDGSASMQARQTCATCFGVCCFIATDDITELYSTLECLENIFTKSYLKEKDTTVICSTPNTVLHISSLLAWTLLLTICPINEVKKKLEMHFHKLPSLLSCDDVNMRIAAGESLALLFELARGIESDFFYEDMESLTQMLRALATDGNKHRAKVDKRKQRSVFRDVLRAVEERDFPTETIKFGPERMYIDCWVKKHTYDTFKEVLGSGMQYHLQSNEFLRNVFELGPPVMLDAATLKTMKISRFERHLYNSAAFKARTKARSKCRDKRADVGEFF
# Chain of UniProt P48507 (P48507 whole entry, looked up): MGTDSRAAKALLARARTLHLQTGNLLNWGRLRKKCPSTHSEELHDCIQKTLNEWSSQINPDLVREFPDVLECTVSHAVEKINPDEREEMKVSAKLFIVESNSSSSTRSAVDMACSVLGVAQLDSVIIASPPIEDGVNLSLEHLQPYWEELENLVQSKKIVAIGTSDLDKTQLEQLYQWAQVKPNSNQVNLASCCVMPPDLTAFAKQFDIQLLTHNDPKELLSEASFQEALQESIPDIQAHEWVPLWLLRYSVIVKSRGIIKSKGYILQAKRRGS
# Chain of UniProt P52657 (P52657 whole entry, looked up): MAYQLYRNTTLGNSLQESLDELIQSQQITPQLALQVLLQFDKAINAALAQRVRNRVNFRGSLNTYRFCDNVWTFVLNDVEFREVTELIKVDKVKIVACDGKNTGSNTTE
# Chain of UniProt P13807 (P13807 whole entry, looked up): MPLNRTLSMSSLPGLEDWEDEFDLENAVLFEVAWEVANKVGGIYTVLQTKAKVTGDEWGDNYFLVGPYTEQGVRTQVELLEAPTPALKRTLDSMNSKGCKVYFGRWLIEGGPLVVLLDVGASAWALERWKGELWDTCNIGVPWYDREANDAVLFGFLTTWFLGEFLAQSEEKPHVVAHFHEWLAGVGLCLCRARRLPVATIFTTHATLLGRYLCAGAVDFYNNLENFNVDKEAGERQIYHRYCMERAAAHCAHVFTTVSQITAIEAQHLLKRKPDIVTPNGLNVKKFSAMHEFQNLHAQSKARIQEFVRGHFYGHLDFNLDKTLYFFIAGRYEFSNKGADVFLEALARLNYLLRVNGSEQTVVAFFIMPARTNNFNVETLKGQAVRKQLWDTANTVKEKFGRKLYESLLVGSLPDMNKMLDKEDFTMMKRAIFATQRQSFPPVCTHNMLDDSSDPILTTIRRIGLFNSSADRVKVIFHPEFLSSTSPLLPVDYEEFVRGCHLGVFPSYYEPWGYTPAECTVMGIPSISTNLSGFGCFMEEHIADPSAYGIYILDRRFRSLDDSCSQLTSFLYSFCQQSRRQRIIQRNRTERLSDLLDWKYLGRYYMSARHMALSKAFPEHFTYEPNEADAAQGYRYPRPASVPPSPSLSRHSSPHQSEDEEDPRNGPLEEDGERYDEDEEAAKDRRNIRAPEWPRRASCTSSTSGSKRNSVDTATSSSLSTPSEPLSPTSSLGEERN
# Chain of UniProt P30711 (P30711 whole entry, looked up): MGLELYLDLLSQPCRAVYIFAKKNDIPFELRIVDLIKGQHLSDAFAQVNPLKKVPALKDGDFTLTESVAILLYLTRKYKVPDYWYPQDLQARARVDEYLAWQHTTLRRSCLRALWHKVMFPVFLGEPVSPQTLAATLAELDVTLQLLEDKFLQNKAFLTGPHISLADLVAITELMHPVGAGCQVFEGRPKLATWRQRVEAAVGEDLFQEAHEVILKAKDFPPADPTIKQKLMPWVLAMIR
# Chain of UniProt Q02790 (Q02790 whole entry, looked up): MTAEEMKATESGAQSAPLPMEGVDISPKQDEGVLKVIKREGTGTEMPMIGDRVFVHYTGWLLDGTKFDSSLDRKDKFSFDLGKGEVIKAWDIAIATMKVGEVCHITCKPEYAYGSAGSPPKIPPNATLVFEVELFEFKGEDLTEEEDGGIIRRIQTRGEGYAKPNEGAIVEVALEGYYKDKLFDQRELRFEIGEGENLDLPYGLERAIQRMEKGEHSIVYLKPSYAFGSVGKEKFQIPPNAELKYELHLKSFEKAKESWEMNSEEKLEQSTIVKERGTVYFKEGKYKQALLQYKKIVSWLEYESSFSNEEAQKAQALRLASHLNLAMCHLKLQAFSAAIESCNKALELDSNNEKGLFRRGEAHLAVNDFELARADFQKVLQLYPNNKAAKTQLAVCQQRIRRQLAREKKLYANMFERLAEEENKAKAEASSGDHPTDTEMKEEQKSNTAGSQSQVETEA
# Chain of UniProt P36915 (P36915 whole entry, looked up): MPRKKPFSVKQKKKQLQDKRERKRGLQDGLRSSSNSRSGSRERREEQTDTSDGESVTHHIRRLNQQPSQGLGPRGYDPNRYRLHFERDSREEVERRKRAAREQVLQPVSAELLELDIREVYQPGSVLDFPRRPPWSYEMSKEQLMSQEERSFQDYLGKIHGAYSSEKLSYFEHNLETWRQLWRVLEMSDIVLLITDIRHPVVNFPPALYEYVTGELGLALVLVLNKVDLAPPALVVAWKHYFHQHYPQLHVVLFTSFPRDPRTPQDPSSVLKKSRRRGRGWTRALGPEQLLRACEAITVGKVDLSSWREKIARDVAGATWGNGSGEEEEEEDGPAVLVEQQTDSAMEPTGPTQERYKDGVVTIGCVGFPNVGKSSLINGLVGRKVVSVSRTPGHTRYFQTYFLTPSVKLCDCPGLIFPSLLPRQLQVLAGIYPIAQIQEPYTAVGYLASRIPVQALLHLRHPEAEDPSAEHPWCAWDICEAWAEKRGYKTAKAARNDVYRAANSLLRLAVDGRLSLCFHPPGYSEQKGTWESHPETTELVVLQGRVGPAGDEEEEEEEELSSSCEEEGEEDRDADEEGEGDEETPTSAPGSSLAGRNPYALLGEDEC
row,Target,log2 fold change
1,FAT1 (UniProt Q14517),-0.04
2,GLRX3 (UniProt O76003),-0.013
3,IFRD1 (UniProt O00458),-0.25
4,IDI1 isoform 2 (UniProt Q13907),0.008
5,HEATR3 (UniProt Q7Z4Q2),-0.017
6,GABARAPL2 (UniProt P60520),0.063
7,GTPBP6 (UniProt O43824),-0.1
8,GCLM (UniProt P48507),0.051
9,GTF2A2 (UniProt P52657),-0.044
10,FASTKD1 (UniProt Q53R41),0.018

# Compound: O=C(CCCCCCNC(=O)c1cnc(N(c2ccccc2)c2ccccc2Cl)nc1)NO [citarinostat]
# Assay: as above
# Procedure, shortened: as §1
row,Target,log2 fold change
1,GABPA (UniProt Q06546),0.139
2,FRA10AC1 isoform 3 (UniProt Q70Z53),0.08
3,GINS2 (UniProt Q9Y248),0.028
4,GNAS (UniProt Q5JWF2),-0.043
5,GYS1 (UniProt P13807),-0.103
6,HEXB (UniProt P07686),0.033
7,HDAC1 (UniProt Q13547),1.52 (active)
8,FKBP4 (UniProt Q02790),0.072
9,GATD1 (UniProt Q8NB37),-0.031
10,GSTT1 (UniProt P30711),-0.018
11,HDAC10 (UniProt Q969S8),0.062
12,HDAC2 (UniProt Q92769),1.04 (active)
13,FKBP3 (UniProt Q00688),0.009
14,HDAC7 isoform 5 (UniProt Q8WUI4),0.032
15,FBXO9 (UniProt Q9UK97),0.157
16,GNL3 (UniProt Q9BVP2),0.134

row,Target,log2 fold change
1,GIGYF2 (UniProt Q6Y7W6),0.06
2,GSTP1 (UniProt P09211),0.034
3,GNL1 (UniProt P36915),0.022
4,GTF3A (UniProt Q92664),0.06
5,GEMIN2 (UniProt O14893),-0.103
6,FUT8 (UniProt Q9BYC5),0.108
7,GLCCI1 (UniProt Q86VQ1),0.002
8,GLRX3 (UniProt O76003),0.014
9,IFRD1 (UniProt O00458),-0.035
10,IDI1 isoform 2 (UniProt Q13907),-0.017
11,HEATR3 (UniProt Q7Z4Q2),0.075
12,GABARAPL2 (UniProt P60520),0.041
13,GTPBP6 (UniProt O43824),0.093
14,GCLM (UniProt P48507),0.074
15,GTF2A2 (UniProt P52657),0.058
16,FASTKD1 (UniProt Q53R41),-0.055

# Compound: O=C(O)c1ccc2c(c1)nc(Nc1cccc(Cl)c1)c1ccncc12 [silmitasertib]
# Assay: as above
# Procedure, shortened: as §1
row,Target,log2 fold change
1,GABPA (UniProt Q06546),-0.007
2,FRA10AC1 isoform 3 (UniProt Q70Z53),0.129
3,GINS2 (UniProt Q9Y248),-0.031
4,GNAS (UniProt Q5JWF2),-0.018
5,GYS1 (UniProt P13807),0.05
6,HEXB (UniProt P07686),0.007
7,HDAC1 (UniProt Q13547),0.06
8,FKBP4 (UniProt Q02790),0.01
9,GATD1 (UniProt Q8NB37),-0.025
10,GSTT1 (UniProt P30711),-0.074
11,HDAC10 (UniProt Q969S8),-0.271
12,GPD1 (UniProt P21695),-0.16
13,HDAC2 (UniProt Q92769),0.04
14,FKBP3 (UniProt Q00688),-0.034
15,HDAC7 isoform 5 (UniProt Q8WUI4),0.021
16,FBXO9 (UniProt Q9UK97),0.132
17,GOPC (UniProt Q9HD26),0.029

row,Target,log2 fold change
1,GNL3 (UniProt Q9BVP2),-0.066
2,GIGYF2 (UniProt Q6Y7W6),-0.004
3,GSTP1 (UniProt P09211),-0.038
4,GNL1 (UniProt P36915),-0.021
5,GTF3A (UniProt Q92664),0.043
6,GEMIN2 (UniProt O14893),0.038
7,FUT8 (UniProt Q9BYC5),0.013
8,GLCCI1 (UniProt Q86VQ1),-0.042
9,FAT1 (UniProt Q14517),0.176
10,GLRX3 (UniProt O76003),0.034
11,IFRD1 (UniProt O00458),0.175
12,IDI1 isoform 2 (UniProt Q13907),0.078
13,HEATR3 (UniProt Q7Z4Q2),0.02
14,GABARAPL2 (UniProt P60520),-0.049
15,GTPBP6 (UniProt O43824),-0.115
16,GCLM (UniProt P48507),0.077
17,GTF2A2 (UniProt P52657),-0.008
